Inconclusive results are not listed. A call without a number means that no potency is given here. The source made the active and inactive calls. Unless noted, the call rests on the fitted dose curve; in most records, active means well fitted curve in the direction sought with a large enough effect in the repeat runs; inconclusive means weak or mixed curves; inactive means no such curve, though single readings can be large; an effect the other way counts as inactive or inconclusive.
How the values were obtained:
[1] = qHTS assay to identify aromatase inhibitors - cell viability counter screen (AID 743084);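 further: cells stimulated with testosterone during compound exposure; nearly all actives have a fitted effect of over 55% in size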
[2] = target: Aryl hydrocarbon receptor (Homo sapiens) (UniProt P35869); assay: qHTS assay to identify small molecule that activate the aryl hydrocarbon receptor (AhR) signaling pathway (AID 743085); further: nearly all actives have a fitted effect of over 15% in size; further: potency means the concentration at half of the fitted maximal effect;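 on activation: HG2L7.5c1 human HepG2 liver cells with stably integrated DRE-driven firefly reporter; series mostly up to about 70 µM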
Outline: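 HepG2 cells (HG2L7.5c1) stably carrying a firefly luciferase reporter driven by 20 dioxin responsive elements were exposed to compound for 24 h at 37C after a 5 h settling period; luminescence rise (ONE-Glo) indicated activation.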

[3] = qHTS assay to identify small molecule that activate the aryl hydrocarbon receptor (AhR) signaling pathway - cell viability counter screen (AID 743086);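 further: HepG2 liver cells carrying the AhR DRE luciferase reporter; series mostly up to about 70 µM; nearly all actives have a fitted effect of over 45% in size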
Outline: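 Cytotoxicity counter screen: CellTiter-Fluor signal (30 min, 37 C) in 4000 HepG2 cells/well carrying the DRE-luciferase reporter, following 24 h compound exposure at 37 C.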

[4] = target: Peroxisome proliferator-activated receptor gamma (Homo sapiens) (UniProt P37231); assay: qHTS assay to identify small molecule agonists of the peroxisome proliferator-activated receptor gamma (PPARg) signaling pathway (AID 743094; active means well fitted activation curve with a large enough effect in the signal ratio in the repeat runs, not every such curve was filed as active; the % refers to the signal ratio)
Outline: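 Stably transfected HEK293H cells (GeneBLAzer PPARg UAS-bla) were incubated with test substances for 17 h at 37C after a 5 h pre-incubation; beta-lactamase activity was then detected by FRET substrate fluorescence.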

[5] = target: Peroxisome proliferator-activated receptor gamma (Homo sapiens) (UniProt P37231); assay: qHTS assay to identify small molecule antagonists of the peroxisome proliferator-activated receptor gamma (PPARg) signaling pathway (AID 743191; calls by dose curve; further: series mostly up to about 63 µM; nearly all actives have a fitted effect of over 30% in size)
Outline: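 Beta-lactamase reporter under UAS control in HEK293H PPARg-bla cells; compound treatment 17 h at 37C. Read-out: fluorescence intensity after 1 h room-temperature incubation with LiveBLAzer B/G FRET substrate.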

[6] = qHTS assay to identify small molecule antagonists of the peroxisome proliferator-activated receptor gamma (PPARg) signaling pathway - cell viability counter screen (AID 743194); conditions: Potency: co-treated with 50 nM rosiglitazone; further: nearly all actives have a fitted effect of over 55% in size
Outline: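 Viability was measured as CellTiter-Glo luminescence in GeneBLAzer PPARg UAS-bla HEK293H cells. These cells had been exposed 17 h at 37 C to compounds together with rosiglitazone at 50 nM final, with the beta-lactamase readout taken in the same wells.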

[7] = qHTS assay for small molecule agonists of the antioxidant response element (ARE) signaling pathway - cell viability counter screen (AID 743203; calls by dose curve; further: nearly all actives have a fitted effect of over 55% in size)
Outline: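 Cells (ARE-bla HepG2, 2,000/well) receive DMSO-dissolved compounds after a 5 hrs rest. Plates incubate 16 hrs at 37C/5% CO2. CellTiter-Glo luminescence is then recorded after 30 min at room temperature.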

[8] = qHTS assay for small molecule activators of the heat shock response signaling pathway - cell viability counter screen (AID 743209); further: nearly all actives have a fitted effect of over 50% in size
Outline: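 Quantitative HTS format, Tox21 10K library. HeLa cells carrying an HSE-driven beta-lactamase reporter were treated 5 h at 37 C, then assessed for viability by CellTiter-Glo luminescence.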

[9] = qHTS assay for small molecule activators of the heat shock response signaling pathway (AID 743210; active means well fitted activation curve with a large enough effect in the signal ratio in the repeat runs, with a control signal flat, not every such curve was filed as active; the % refers to the signal ratio;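 further: HeLa cells with beta-lactamase reporter driven by heat shock elements; series mostly up to about 63 µM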)
Outline: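 HeLa HSE-bla cells, overnight plating; cpd in DMSO 5 h, 37 C; LiveBLAzer B/G FRET substrate 2.5 h RT; fluorescence intensity read.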

[10] = qHTS assay for small molecule agonists of the antioxidant response element (ARE) signaling pathway (AID 743202; active means well fitted activation curve with a large enough effect in the signal ratio in the repeat runs, not every such curve was filed as active; the % refers to the signal ratio; further: potency means the concentration at half of the fitted maximal effect)
Outline: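 Quantitative high-throughput format in HepG2 cells bearing an integrated ARE-beta-lactamase reporter. Compound exposure lasted 16 h at 37 C, and fluorescence was read 2 h after adding LiveBLAzer B/G substrate at room temperature.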

Chain of Aryl hydrocarbon receptor (Homo sapiens) (P35869 whole entry, looked up): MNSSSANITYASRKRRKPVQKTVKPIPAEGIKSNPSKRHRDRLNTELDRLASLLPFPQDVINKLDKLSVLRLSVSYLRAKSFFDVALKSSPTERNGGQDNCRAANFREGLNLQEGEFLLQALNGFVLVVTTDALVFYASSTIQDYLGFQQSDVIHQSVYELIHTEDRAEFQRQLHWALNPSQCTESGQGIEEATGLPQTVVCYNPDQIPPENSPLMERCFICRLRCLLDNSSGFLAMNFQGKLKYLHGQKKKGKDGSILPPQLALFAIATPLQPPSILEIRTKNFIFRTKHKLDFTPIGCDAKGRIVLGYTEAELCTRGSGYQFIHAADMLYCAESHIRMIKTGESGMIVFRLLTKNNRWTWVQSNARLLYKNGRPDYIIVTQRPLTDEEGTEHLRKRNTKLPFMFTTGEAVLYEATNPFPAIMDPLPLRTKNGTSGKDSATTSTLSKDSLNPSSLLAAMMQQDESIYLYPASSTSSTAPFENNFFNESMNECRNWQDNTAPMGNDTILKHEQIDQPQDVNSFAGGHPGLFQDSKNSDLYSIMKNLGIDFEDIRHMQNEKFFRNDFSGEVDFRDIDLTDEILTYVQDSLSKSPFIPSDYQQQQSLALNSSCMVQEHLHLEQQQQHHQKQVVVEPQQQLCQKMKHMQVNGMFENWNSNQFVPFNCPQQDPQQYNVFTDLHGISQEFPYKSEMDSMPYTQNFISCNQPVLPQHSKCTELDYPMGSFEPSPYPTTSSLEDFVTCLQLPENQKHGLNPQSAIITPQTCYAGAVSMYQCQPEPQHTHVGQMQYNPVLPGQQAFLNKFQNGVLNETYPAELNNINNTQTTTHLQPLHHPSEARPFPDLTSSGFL
Chain of Peroxisome proliferator-activated receptor gamma (Homo sapiens) (P37231 whole entry, looked up): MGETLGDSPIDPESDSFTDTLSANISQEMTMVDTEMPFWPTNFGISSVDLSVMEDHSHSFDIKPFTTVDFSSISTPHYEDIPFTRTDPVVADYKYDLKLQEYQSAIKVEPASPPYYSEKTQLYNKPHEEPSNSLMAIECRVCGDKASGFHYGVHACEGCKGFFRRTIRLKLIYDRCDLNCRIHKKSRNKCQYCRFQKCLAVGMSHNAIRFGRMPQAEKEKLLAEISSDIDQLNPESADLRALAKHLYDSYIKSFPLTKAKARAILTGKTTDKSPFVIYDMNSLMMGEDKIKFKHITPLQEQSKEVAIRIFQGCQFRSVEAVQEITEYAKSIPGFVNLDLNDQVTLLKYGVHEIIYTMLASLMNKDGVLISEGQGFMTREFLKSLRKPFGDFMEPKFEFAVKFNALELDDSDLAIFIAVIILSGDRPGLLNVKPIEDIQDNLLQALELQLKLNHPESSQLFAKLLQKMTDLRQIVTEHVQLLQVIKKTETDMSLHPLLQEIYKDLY

Structure (SMILES) | Potency [1] | Potency [2] | outcome [3] | outcome [4] | Potency [5] | Potency [6] | Potency [7] | Potency [8] | outcome [9] | Potency [10]
CC1(C)CON(Cc2ccccc2Cl)C1=O | inactive | inactive | inactive | inactive | inactive | inactive | inactive | inactive | inactive | –
C=C(C)CN(CC)c1c([N+](=O)[O-])cc(C(F)(F)F)cc1[N+](=O)[O-] | inactive | inactive | inactive | inactive | inactive | – | inactive | inactive | inactive | inactive
N#Cc1ccncc1 | inactive | inactive | inactive | inactive | inactive | – | inactive | inactive | inactive | inactive
O=[N+]([O-])c1cccc(O)c1 | inactive | inactive | inactive | inactive | inactive | inactive | inactive | inactive | inactive | –
C[N+](=O)[O-] | inactive | inactive | inactive | inactive | inactive | inactive | inactive | inactive | inactive | –
COc1ccc(C(=O)N2CCCC2=O)cc1 | inactive | inactive | inactive | inactive | inactive | inactive | inactive | inactive | inactive | inactive
CCCCN(CCCCO)N=O | inactive | inactive | inactive | inactive | inactive | inactive | – | inactive | inactive | inactive
CC(C)[N+](=O)[O-] | inactive | inactive | inactive | inactive | – | inactive | inactive | inactive | inactive | inactive
O=C1OC(=O)C2C1C1(Cl)C(Cl)=C(Cl)C2(Cl)C1(Cl)Cl (stereo not given) | inactive | inactive | inactive | inactive | inactive | inactive | inactive | inactive | inactive | inactive
CCOc1nc(C(Cl)(Cl)Cl)ns1 | inactive | inactive | inactive | inactive | – | inactive | inactive | inactive | inactive | inactive
CCC/C(=N\OCC)C1=C(O)CC(CC(C)SCC)CC1=O (stereo not given) | inactive | inactive | inactive | inactive | inactive | inactive | inactive | inactive | – | –
COc1ccc2c(c1OC)CN1CCc3cc4c(cc3C1C2)OCO4 (stereo not given) | inactive | 0.403 µM (active) | inactive | inactive | inactive | inactive | inactive | inactive | inactive | –
ClC(Br)Br | inactive | inactive | inactive | inactive | inactive | inactive | inactive | inactive | inactive | inactive
CCOP(=O)(OCC)OP(=O)(OCC)OCC | inactive | inactive | inactive | inactive | inactive | inactive | inactive | inactive | inactive | inactive
ClCCOCOCCCl | inactive | inactive | inactive | inactive | – | inactive | inactive | inactive | – | inactive
CCOP(=S)(OCC)Oc1ncn(-c2ccccc2)n1 | inactive | 24.3 µM (active) | inactive | inactive | inactive | inactive | inactive | inactive | inactive | –
COC(=O)C1=CCCN(C)C1 | inactive | inactive | inactive | inactive | – | inactive | inactive | inactive | inactive | inactive
O=C(Oc1ccc(Br)cc1)N1CCN2CCC1CC2 | inactive | inactive | inactive | inactive | inactive | inactive | inactive | inactive | inactive | –
COc1cc2c(cc1OC)[C@@]13CCN4CC5=CCO[C@H]6CC(=O)N2[C@H]1[C@H]6[C@H]5C[C@H]43 | inactive | inactive | inactive | inactive | inactive | inactive | inactive | inactive | – | –
COC(=O)c1ccccc1S(=O)(=O)NC(=O)N(C)c1nc(C)nc(OC)n1 | inactive | inactive | inactive | inactive | inactive | – | inactive | inactive | inactive | inactive
C[C@]1(O)CC[C@H]2[C@@H]3CCC4=CC(=O)CC[C@]4(C)[C@@]3(F)[C@@H](O)C[C@@]21C | inactive | inactive | inactive | inactive | inactive | – | inactive | inactive | inactive | –
COc1cc(OC)nc(NC(=O)NS(=O)(=O)c2ncccc2C(=O)N(C)C)n1 | inactive | inactive | inactive | inactive | inactive | inactive | inactive | inactive | inactive | inactive
Cc1cnc[nH]1 | inactive | inactive | inactive | inactive | inactive | – | inactive | inactive | – | inactive
CCc1cc2c(s1)-n1c(C)nnc1CN=C2c1ccccc1Cl | inactive | inactive | inactive | – | – | inactive | inactive | inactive | inactive | inactive
O=C(O)C(Br)CBr (stereo not given) | inactive | inactive | inactive | – | – | inactive | inactive | inactive | inactive | 27.8 µM (active)
ClC(Cl)C(Cl)Cl | inactive | inactive | inactive | – | – | inactive | inactive | inactive | inactive | inactive
COc1ncc(F)c2nc(S(=O)(=O)Nc3c(F)cccc3F)nn12 | inactive | inactive | inactive | – | – | inactive | inactive | inactive | – | inactive
CC(Oc1ccc(Oc2ncc(C(F)(F)F)cc2Cl)cc1)C(=O)O (stereo not given) | inactive | inactive | inactive | – | – | inactive | inactive | inactive | inactive | –

Source: PubChem BioAssay (Tox21)
